Assay results from paper PMC5540273 (PLoS ONE, 2017).

How the values were obtained:
Settings in all cases: concentration: 1 μM, replicates: in singlicate; n = 1
PAK6 = system: PAK6
PAK7 = system: PAK7
PCTK1 = system: T1, PCTK1
T1 construct: gene CDK16

PCTK2 = system: T2, PCTK2
T2 construct: gene CDK17

PCTK3 = system: T3, PCTK3
T3 construct: gene CDK18

PDGFRA = system: PDGFRA
PDGFRB = system: PDGFRB
PDPK1 = system: PDPK1
PFTAIRE2 = system: PFTAIRE2
PFTK1 = system: T4, PFTK1
T4 construct: gene CDK14
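Further: KINOMEscan kinase panel screen.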

Compound	%Inh (PAK6)	%Inh (PAK7)	%Inh (PCTK1)	%Inh (PCTK2)	%Inh (PCTK3)	%Inh (PDGFRA)	%Inh (PDGFRB)	%Inh (PDPK1)	%Inh (PFTAIRE2)	%Inh (PFTK1)
Cc1cccc(-c2nc(Nc3ccncc3)c3ccccc3n2)n1 [GW855857]	3%	0%	0%	10%	0%	0%	3%	24%	0%	0%
COc1ccccc1-c1ccc2c(NC(=O)C3CC3)n[nH]c2n1 [SB-711239]	54%	4%	1%	0%	27%	0%	0%	13%	9%	2%
Cc1cccc(-c2nc(C)cc(Nc3ccncc3)n2)n1 [GSK257997]	0%	0%	9%	0%	15%	0%	11%	0%	14%	24%
Nc1ncnc2[nH]c(-c3ccccc3)nc12 [AH5015]	0%	0%	3%	0%	0%	9%	42%	21%	6%	11%
Fc1cc(Cl)ccc1Nc1ccnc2cc(I)ccc12 [GW551191]	0%	0%	4%	0%	0%	9%	88%	0%	9%	4%
CS(=O)(=O)c1ccc(-c2nc3n(c2-c2ccncc2)CCC3)cc1 [SKF-105942]	99.2%	0%	11%	0%	0%	0%	4%	0%	12%	37%
Cc1cccc(-c2nc(Nc3cccc(C(N)=O)c3)c3ccccc3n2)n1 [GW876019]	0%	0%	0%	0%	0%	0%	5%	0%	20%	0%
Fc1cc(Cl)ccc1Nc1ccnc2cc(-c3ccc(CN4CCCCC4)o3)ccc12 [GW560116]	0%	16%	0%	0%	27%	65%	94.8%	100%	0%	18%
